Test results reported in PMC5540273 (PLoS ONE, 2017).

What was measured:
Settings in all cases: concentration: 1 μM, replicates: in singlicate; n = 1
PIM1 = test system: PIM1
PIM2 = test system: PIM2
PIM3 = test system: PIM3
PIP5K1A = test system: PIP5K1A
PIP5K1C = test system: PIP5K1C
PIP5K2B = test system: PIP5K2B
PIP5K2C = test system: T1, PIP5K2C
T1 construct: gene PIP4K2C

PKAC-alpha = test system: T2, PKAC-alpha
T2 construct: gene PRKACA

PKAC-beta = test system: T3, PKAC-beta
T3 construct: gene PRKACB

PKMYT1 = test system: PKMYT1
PKN1 = test system: PKN1
PKN2 = test system: PKN2
PLK1 = test system: PLK1
PLK2 = test system: PLK2
PLK3 = test system: PLK3
PLK4 = test system: PLK4
PRKCD = test system: PRKCD
PRKCE = test system: PRKCE
PRKCH = test system: PRKCH
PRKCI = test system: PRKCI
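Also: KINOMEscan kinase panel screen.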

Row | SMILES | %Inh (PIM1) [%] | %Inh (PIM2) [%] | %Inh (PIM3) [%] | %Inh (PIP5K1A) [%] | %Inh (PIP5K1C) [%] | %Inh (PIP5K2B) [%] | %Inh (PIP5K2C) [%] | %Inh (PKAC-alpha) [%] | %Inh (PKAC-beta) [%] | %Inh (PKMYT1) [%] | %Inh (PKN1) [%] | %Inh (PKN2) [%] | %Inh (PLK1) [%] | %Inh (PLK2) [%] | %Inh (PLK3) [%] | %Inh (PLK4) [%] | %Inh (PRKCD) [%] | %Inh (PRKCE) [%] | %Inh (PRKCH) [%] | %Inh (PRKCI) [%]
1 | O=S(=O)(c1ccc(-c2ccnc3[nH]ccc23)cc1)N1CCCC1 [GSK846226] | 13 | 0 | 8 | 37 | 19 | 0 | 0 | 81 | 71 | 0 | 40 | 0 | 0 | 4 | 0 | 0 | 0 | 2 | 0 | 20
2 | Cc1ccc(C(=O)Nc2ccc(Nc3ccnc4cc(-c5ccccn5)ccc34)cc2O)cc1.Cl [GW440146] | 16 | 0 | 12 | 35 | 0 | 11 | 31 | 0 | 8 | 0 | 0 | 0 | 0 | 0 | 0 | 10 | 0 | 0 | 24 | 5
3 | COc1ccc(Nc2nccc(NCCNC(=O)Nc3ccccc3F)n2)cc1 [GSK1379901] | 0 | 0 | 0 | 35 | 33 | 14 | 56 | 0 | 0 | 4 | 16 | 0 | 0 | 0 | 0 | 0 | 0 | 19 | 19 | 23
4 | Cc1ccc(-c2cc(-c3c[nH]nc3-c3ccccn3)ccn2)cc1 [GW684088] | 20 | 0 | 2 | 50 | 71 | 8 | 67 | 30 | 0 | 0 | 0 | 0 | 0 | 0 | 0 | 0 | 0 | 16 | 0 | 12
